Assay outcomes as filed in PubChem BioAssay.
Shown are actives, neighbours in structure and some others; about 7.3% of the full set was active somewhere.
HCMV inh – inhibitors of human cytomegalovirus; HFF cells, HCMV-luciferase reporter, 72 h; stronger effect = lower value; hit rate 4.5% among 410,000; activity change, negative = inhibition, % at 57.5 µM; in the data active means activity change below about -60%; inconclusive means no clear call, values can overlap the other calls; inactive means above about -39%
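Human foreskin fibroblasts infected with luciferase-reporter HCMV at MOI 1 PFU/cell, compounds at two doses. Luciferase measured 72 h post infection; normalized to buffer-only basal and Salinomycin (10uM) controls.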
FMDV antiviral – blocks foot and mouth disease virus; FMDV antiviral cell-based qHTS; hit rate 1.2% among 410,000; Potency, µM (titrated, usually from 57.9 µM), inactives show top-dose activity change, negative = inhibition, hits mostly inhibitors; calls by dose curve; tested in HEK293T cells; further: read-out not given here; potency means the concentration at half of the fitted maximal effect; nearly all actives have a fitted effect of over 45% in size
HCV inhibitor – HCV inhibition; Huh7.5.1 HCVcc-Cre infection, luciferase reporter, 44 h; Potency, µM (highest dose often 41.8 µM), for inactives: at the highest dose activity change, negative = inhibition, most hits filed as inhibitors; hit rate 3.4% among 340,000; AID 651820; active means well fitted inhibition curve with a large enough effect; inconclusive means small, poorly fitted or top-dose-only effect, or another doubt; inactive means no such curve, though single readings can be large or run the other way; further: potency means the concentration at half of the fitted maximal effect
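After 44 h co-culture of compound, cells and HCVcc-Cre (~0.5 moi), substrate is added for 15 min at room temperature and luciferase measured over 15 sec. Cells were seeded at 1,000/well and pre-cultured 4 h.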
Vaccinia Venus – vaccinia inhibition (Venus reporter) | Vaccinia virus Venus reporter expression, fluorescence | Potency, µM (doses to about 36.5 µM), for inactives: at the top dose activity change, negative = inhibition, most hits filed as inhibitors | hit rate 0.46% among 330,000 | AID 720580; calls by dose curve; tested in A549 cells; further: potency means the concentration at half of the fitted maximal effect; nearly all actives have a fitted effect of over 30% in size
VACV mCherry inh – inhibitors of vaccinia virus infection (mCherry reporter signal); Potency, µM (highest dose often 36.5 µM), without a hit: at the highest dose activity change, negative = inhibition, most hits filed as inhibitors; Vaccinia virus mCherry reporter infection, fluorescence; AID 720579; hit rate 0.63% among 310,000; calls by dose curve; tested in A549 cells; further: potency means the concentration at half of the fitted maximal effect; nearly all actives have a fitted effect of over 35% in size
* hit, by the source's call; i = inactive; ? = inconclusive; . = no result given. On the % scale 0 is the no-effect control and ±100 the full control effect.

SMILES	HCMV inh	FMDV antiviral	HCV inhibitor	Vaccinia Venus	VACV mCherry inh
OC(COc1ccc(Cl)cc1)CN1C2=NCCCN2c2ccccc21 (configuration not stated)	12	-4%	13µM*	-44%	.
O=C(COC(=O)C1(c2ccccc2F)CCCC1)NCc1cccs1	-69*	-24%	-18%	-4%	-5%
COC(=O)C1=NNC(C(=O)c2ccco2)C1c1ccc(OC)cc1 (configuration not stated)	-64*	0%	4%	.	.
Cc1ncc2c(c1CNC(=O)/C=C/c1cccs1)CCN(C(=O)C1CC(=O)OC13CCCCC3)C2 (configuration not stated)	.	-1%	.	9%	-13%
O=S(=O)(O)c1nc2ccccc2n1Cc1ccccc1	-13	-11%	5%	-2%	-10%
CCc1ccc(-n2c(SCC(=O)c3ccc4c(c3)NC(=O)CO4)nc3ccccc3c2=O)cc1	-28	-2%	?	-8%	-2%
Cc1ccsc1/C=C1\SC(N2CC(C)OC(C)C2)=NC1=O (configuration not stated)	20	3%	?	-15%	-5%
Cc1c(C(=O)N/N=C/C(C)C)[nH]c2ccc([N+](=O)[O-])cc12	-75*	-6%	-29%	-21%	-20%
CC(C)(C)c1cc(C(=O)NNc2cc(C(F)(F)F)ccc2Cl)n(Cc2ccccc2)n1	-90*	?	?	?	?
Cc1ccc(NS(=O)(=O)c2c(C)nc3sc(C)c(C)n3c2=O)cc1F	-26	16%	.	-24%	-23%
O=C(CCN1C(=O)COc2ccccc21)NCCN1CCOCC1	4	-19%	1%	-8%	-12%
Cc1c(C(=O)O)[nH]c2ccc([N+](=O)[O-])cc12	-15	14%	10%	1%	-13%
CCOC(=O)[C@]12Cc3cc(OC)ccc3[C@H]1N(C)C(=O)c1ccccc12	34	?	.	-4%	-15%
COC(C(=O)Nc1ccc(S(=O)(=O)Nc2ccc(F)cc2)cc1)c1ccccc1 (configuration not stated)	-62*	6%	0%	?	?
NC(=O)c1nsc(C(=O)N(c2ccccc2F)C(C(=O)NCc2ccccc2)c2ccc(O)cc2)c1N (configuration not stated)	-8	?	?	-13%	-18%
CCOC(=O)[C@]12Cc3cc(C)ccc3[C@H]1N(C)C(=O)c1ccccc12	34	-30%	.	4%	i
CN(CCOc1ccccc1)CC(=O)Nc1cccc(C#N)c1	-65*	3%	2%	-4%	-7%
O=C(Nc1cccnc1)c1ccc(-c2ccc(Cl)cc2)o1	35	7%	2%	-3%	-15%
O=C(COC(=O)C1=COCCO1)NC1CCCCC1	-10	16%	26%	-7%	-10%
COc1ccccc1NC(=O)Nc1ccc(-n2ccc(C(F)(F)F)n2)cc1	-8	-1%	5.6µM*	-28%	i
COc1ccccc1N1CCN(S(=O)(=O)c2ccccc2)CC1	78	-13%	6%	-10%	i
CS(=O)(=O)c1nc2ccccc2n1Cc1ccccc1	-67*	4%	15%	.	.
CC(NC(=O)C(Cc1ccccc1)N1C(=O)C2C3CCC(C3)C2C1=O)c1ccccc1 (configuration not stated)	-61*	19%	1%	.	.
O=C(COC(=O)/C=C/c1ccc(F)cc1)NCc1ccc2c(c1)OCO2	?	-8%	3%	10%	-23%
Cc1nn(Cc2ccc(Cl)cc2)c(C)c1NC(=O)c1noc2c1CCc1ccccc1-2	36	40µM*	2%	?	?
Cc1ccccc1N(C(=O)c1snc(C(N)=O)c1N)C(C(=O)NC1CCCCC1)c1ccc(O)cc1 (configuration not stated)	-33	2%	10µM*	-11%	?
CCOC(=O)c1cc2c(=O)n3ccccc3nc2n(C(C)C)c1=NC(=O)C(C)(C)Oc1ccc(Cl)cc1	12	-18%	.	?	-28%
Cc1ccc(C(C[N+](=O)[O-])Sc2ccc(N)cc2)cc1 (configuration not stated)	-100*	?	?	-4%	?
O=C(CCCC(=O)NCc1ccc(F)cc1)NCc1ccc(F)cc1	-29	35µM*	10%	-7%	i
COc1cccc(C(=O)NC(=S)N2CCN(c3ccc(C(F)(F)F)cc3[N+](=O)[O-])CC2)c1	-62*	0%	?	-19%	-21%
